# Results published in PubChem BioAssay (NCATS).
# Records with an inconclusive call do not appear. Active and inactive are the calls of the source. The call rests on the fitted dose curve; in most records, active means well fitted inhibition curve with a large enough effect; inconclusive means small, poorly fitted or top-dose-only effect; inactive means flat fitted curve, though single readings scatter.
# Molecular target: Luciferin 4-monooxygenase (Photinus pyralis) (UniProt P08659)
# Assay: Biochemical firefly luciferase enzyme assay for NPC (AID 624030); further: nearly all actives have a fitted effect of over 70% in size;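 on activity change, negative = inhibition: purified P. pyralis luciferase at 10 nM with luciferin and ATP substrate; 0% = DMSO and -100% = full luciferase inhibition by PTC124 control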
# Settings: purified P. pyralis luciferase, luminescence, 5 min; series mostly up to 58.6 µM; activity change, negative = inhibition: at the top concentration
# In short: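 Direct inhibition of firefly luciferase enzyme (10 nM final, 50 mM Tris Acetate) assessed by luminescence within 5 minutes. Percent activity scaled between DMSO and PTC124 positive control, with concentration-effect curves classified by fit quality and response.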
# Potency means the concentration at half of the fitted maximal effect.
# Chain of Luciferin 4-monooxygenase (Photinus pyralis) (P08659 whole entry, looked up): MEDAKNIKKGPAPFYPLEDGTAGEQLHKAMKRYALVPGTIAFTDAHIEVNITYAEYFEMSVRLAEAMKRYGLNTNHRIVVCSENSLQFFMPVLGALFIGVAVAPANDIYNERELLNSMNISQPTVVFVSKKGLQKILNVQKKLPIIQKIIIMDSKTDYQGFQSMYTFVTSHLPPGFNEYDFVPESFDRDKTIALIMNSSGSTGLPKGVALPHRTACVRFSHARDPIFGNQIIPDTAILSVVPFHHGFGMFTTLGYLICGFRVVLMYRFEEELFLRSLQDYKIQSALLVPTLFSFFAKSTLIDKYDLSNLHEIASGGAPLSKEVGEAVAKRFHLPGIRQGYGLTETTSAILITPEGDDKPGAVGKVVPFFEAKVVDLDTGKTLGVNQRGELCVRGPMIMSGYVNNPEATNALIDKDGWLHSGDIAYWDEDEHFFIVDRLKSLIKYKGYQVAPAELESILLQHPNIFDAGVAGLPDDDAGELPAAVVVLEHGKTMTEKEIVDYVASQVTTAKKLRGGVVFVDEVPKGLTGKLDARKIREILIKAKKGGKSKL
SMILES,"activity change, negative = inhibition",Potency
O=S(O)CNc1ccc(S(=O)(=O)c2ccc(NCS(=O)O)cc2)cc1,-4.49% (inactive),–
Cc1ccc(C2(O)CCN(CCCC(=O)c3ccc(F)cc3)CC2)cc1,1.91% (inactive),–
O=S(=O)(O)Oc1ccc(C(c2ccc(OS(=O)(=O)O)cc2)c2ccccn2)cc1,-15.5% (inactive),–
CCN1CCCC1CNC(=O)c1cc(S(=O)(=O)CC)ccc1OC (stereo not given),-0.307% (inactive),–
Cc1cc(Nc2ccccc2C(=O)O)ccc1Cl,–,16.1 µM (active)
CN1CCN(CCCN2c3ccccc3Sc3ccccc32)CC1,4.94% (inactive),–
Cn1nnnc1SCC1=C(C(=O)O)N2C(=O)[C@@H](NC(=O)[C@H](OC=O)c3ccccc3)[C@H]2SC1,-18.1% (inactive),–
CCCCCCCCCCCCCCCC(=O)OCCC1CCN(CCCN2c3ccccc3Sc3ccc(S(=O)(=O)N(C)C)cc32)CC1,-1.37% (inactive),–
C=CCNC1=C2C[C@@H](C)C[C@H](OC)[C@H](O)[C@@H](C)/C=C(\C)[C@H](OC(N)=O)[C@@H](OC)/C=C\C=C(/C)C(=O)NC(=CC1=O)C2=O,-16.8% (inactive),–
C[C@H]1C[C@@H]2[C@H]([C@@H](O)C[C@@]3(C)[C@H]2CC[C@]3(O)C(=O)COC(=O)CCC(=O)O)[C@@]2(C)C=CC(=O)C=C12,45.6% (inactive),–
CCN(CC)c1ccc(N=Nc2ccc(S(=O)(=O)N(C)C)cc2)c(S(=O)(=O)NCC[n+]2ccccc2)c1,-7.09% (inactive),–
NC(=O)C[C@@H](N)C(=O)O,-0.0814% (inactive),–
CCCCCCCCCCCCCCCCCC(=O)[O][Al],-2.65% (inactive),–
COc1cc2c(c(OC)c1OC)-c1c(cc3c(c1OC)OCO3)C[C@@H](C)[C@](C)(O)C2,-5.87% (inactive),–
CCC(=O)O,-5.7% (inactive),–
NNc1nnc(Cc2ccncc2)c2ccccc12,–,5.1 µM (active)
CCCCc1cc2c(=O)c(C(=O)OC)c[nH]c2cc1OCc1ccccc1,-2.2% (inactive),–
CN=C(NC)NCc1ccccc1,-5.95% (inactive),–
CN[C@H]1CC[C@@H](c2ccc(Cl)c(Cl)c2)c2ccccc21,12.7% (inactive),–
O=C(O)c1cc2ccccc2c(Cc2c(O)c(C(=O)O)cc3ccccc23)c1O,–,14.4 µM (active)
COc1ccc(C(=O)Nc2ccccc2CCC2CCCCN2C)cc1 (stereo not given),-0.689% (inactive),–
O=C(O)c1cccc(/C=C2/C[C@@H]3[C@@H](/C=C/[C@@H](O)C4CCCCC4)[C@H](O)C[C@@H]3O2)c1,-3.56% (inactive),–
O=P(O)(O)C(O)(Cc1cnc2ccccn12)P(=O)(O)O,-1.79% (inactive),–
CC1=C(C(=O)OCCN(Cc2ccccc2)c2ccccc2)C(c2cccc([N+](=O)[O-])c2)C(P2(=O)OCC(C)(C)CO2)=C(C)N1 (stereo not given),-4.84% (inactive),–
CCCCCCCCCCCCCCCCCC(=O)OCCO,-5.1% (inactive),–
O=P(O)(O)OC(CO)CO,0.614% (inactive),–
COC1C(OC(=O)/C=C/C=C/C=C/C=C/C(=O)O)CCC2(CO2)C1C1(C)OC1CC=C(C)C (stereo not given),-5.97% (inactive),–
CS(=O)(=O)OCCCNCCCOS(C)(=O)=O,-0.291% (inactive),–
CCCCCC(O)/C=C/C=O (stereo not given),-1.6% (inactive),–
Cc1ccc(/C(=C\CN2CCCC2)c2cccc(/C=C/C(=O)O)n2)cc1,-3.86% (inactive),–
